Most compounds without a hit are left out; they make up all but 3.5% or so of the library.
FBW7 act: human FBW7 E3 ligase activation, primary screen | Q969H0 | AlphaScreen FBW7–phospho-cyclin E peptide binding, activator screen | normalized activity (activation), % at 26.1 µM | actives 0.13% (n = 650,000) | AID 1259310; in the data active = normalized activity above about 1.9%;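 note: purified mutant Fbw7 with reduced substrate affinity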
MITF inh: blocks human microphthalmia-associated transcription factor | AlphaScreen MITF homodimerization, bead proximity signal | O75030 | actives 0.91% (n = 650,000) | inhibition, % at 2.6 µM; in the data active = inhibition above about 50%
GPR151 activ: activates the human receptor GPR151 | Q8TDV0 | PathHunter beta-arrestin GPR151 cells, luminescence | activation, % at 11.2 µM | actives 1% (n = 650,000); in the data active = activation above about 4.9%
Target sequence (Q8TDV0 whole entry, looked up): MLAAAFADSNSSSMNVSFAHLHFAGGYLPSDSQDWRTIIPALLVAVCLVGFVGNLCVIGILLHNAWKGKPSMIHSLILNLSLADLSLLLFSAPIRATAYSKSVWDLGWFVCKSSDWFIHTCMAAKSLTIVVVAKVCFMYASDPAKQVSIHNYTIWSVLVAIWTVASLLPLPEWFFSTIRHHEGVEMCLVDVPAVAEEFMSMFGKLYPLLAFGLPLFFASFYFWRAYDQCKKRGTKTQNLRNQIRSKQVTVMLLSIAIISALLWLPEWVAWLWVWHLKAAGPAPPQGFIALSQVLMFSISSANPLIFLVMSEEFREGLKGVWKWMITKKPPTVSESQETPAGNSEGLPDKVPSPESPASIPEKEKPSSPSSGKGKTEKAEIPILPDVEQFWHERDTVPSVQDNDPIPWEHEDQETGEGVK
TEAD-YAP inh: TEAD-YAP interaction inhibition. HEK-TIYL cells, TEAD-Gal4/YAP UAS-luciferase luminescence. inhibition, % at 9.12 µM. actives 1.4% (n = 640,000); in the data active = inhibition above about 32%
GPR151 confirm: confirmation of human GPR151 activators | activation, % at 11.2 µM | AID 1508609 | shares compounds with GPR151 activ | GPR151 PathHunter beta-arrestin cells, luminescence, 90 min; % of EA-reagent control over plate median | 6,700 tested, under 10 active;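 active = mean percent activation across replicates above the confirmation screen cutoff of 4.91%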
GPR119 counter: counter-screen for GPR151 activators: effect on human GPR119; shares compounds with GPR151 activ; GPR119 PathHunter beta-arrestin cells, luminescence, 90 min; 0 = compound-well median, 100 = enzyme-acceptor control; activation, % at 11.2 µM; actives 0.3% (n = 6,700); AID 1508611;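 active = mean percent activation in the counterscreen above 29.09%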;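 note: counterscreen on off-target GPR119 to flag nonselective hits from the GPR151 activator screen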
Large screens that a line does not name were inactive (follow-up assays come after a bar, where shown); ! = not confirmed by another sample.

CC1=C(c2ccc(C)cc2)S(=O)(=O)N=C1Nc1ccc(C)cc1	none
CCNc1nc(OC(C(F)(F)F)C(F)(F)F)nc(N2CCCCC2)n1	GPR151 activ 6.0 | GPR151 confirm inactive | GPR119 counter inactive
O=[N+]([O-])c1ccc(S(=O)(=O)NCC2CC3CC2C2OC32)cc1 (stereo not given)	none
COc1cccc(-c2cc(C(=O)N/N=C/c3ccccc3O)[nH]n2)c1	none
Cc1cc(Nc2ccc(N3CCOCC3)cc2)nc(Nc2ccc(-n3ccnc3)cc2)n1	GPR151 activ 8.9, TEAD-YAP inh 99 | GPR151 confirm inactive | GPR119 counter 63
Cc1ccc(N(C(C)C(=O)NCc2ccccn2)S(C)(=O)=O)cc1C (stereo not given)	GPR151 activ 5.4 | GPR151 confirm inactive | GPR119 counter inactive
O=C(O)[C@H]1/C(=C/CO)O[C@@H]2CC(=O)N21	GPR151 activ 4.9! | GPR151 confirm inactive | GPR119 counter inactive
COc1cc(/C=C2/C(=O)NC(=O)N(c3ccccc3F)C2=O)cc(Cl)c1O	none
Cc1cc(Br)ccc1NC(=O)c1ccc(C#N)cc1F	GPR151 activ 13.3 | GPR151 confirm inactive | GPR119 counter inactive
COc1ccc(OC)c(/C=C2\NC(=O)N(Cc3ccc(Cl)cc3)C2=O)c1	GPR151 activ 7.9 | GPR151 confirm inactive | GPR119 counter inactive
C=CCNc1ncnc2c1cnn2-c1ccc(C)cc1C	none
COc1cccn2c(C(=O)Nc3ccc(Cl)cc3)c(C(F)(F)F)nc12	GPR151 activ 14.2 | GPR151 confirm inactive | GPR119 counter inactive
NC(=O)C1CCN(C(=O)c2ccc([N+](=O)[O-])o2)CC1	none
CC(=O)C1=C(C)NC(SCC(=O)Nc2cc(S(=O)(=O)N3CCOCC3)ccc2Cl)=C(C#N)C1c1ccco1 (stereo not given)	none
O=C(Nc1ccc2[nH]ncc2c1)[C@@H]1CCCN1C(=O)C(O)c1ccc(Cl)cc1 (stereo not given in full)	GPR151 activ 5.2! | GPR151 confirm inactive | GPR119 counter inactive
S=C(Nc1ccc2c(c1)OCO2)N1CCN(c2ncccn2)CC1	GPR151 activ 6.6 | GPR151 confirm inactive | GPR119 counter inactive
OCCCNc1ccc2ncc(-c3ccc(OC(F)(F)F)cc3)n2n1	none
Cc1ccc2nc3sc(C(=O)Nc4c(C)[nH]c(=O)[nH]c4=O)c(N)c3cc2c1	none
CCOC(=O)c1c(-c2ccc(OC)cc2)csc1NC(=O)C(C)(C)C	none
COC(=O)c1ccc2c(=O)n(CCc3ccc(OC)c(OC)c3)c(SCC(=O)Nc3cc(C)on3)nc2c1	GPR151 activ 5.8 | GPR151 confirm inactive | GPR119 counter inactive
COC(=O)c1c(NC(=O)COC(=O)c2c(-c3ccccc3)nn(-c3ccccc3)c2C)sc2c1CCC2	none
COc1cccc(S(=O)(=O)N2CCC(c3nc(-c4cccnc4)no3)CC2)c1	GPR151 activ 7.4 | GPR151 confirm inactive | GPR119 counter inactive
Nc1ccc(-c2nn[nH]n2)cc1F	none
Cc1cc(NCCN2CCOCC2)nc(-c2cccc(N)c2)n1	none
O=C(NC1(C(=O)Nc2ccc(Br)cc2)CCCCC1)c1cccc(O)c1	GPR151 activ 5.5 | GPR151 confirm inactive | GPR119 counter inactive
COC(CNc1cc(-c2ccccc2F)nc(-c2ccncc2)n1)OC	none
COc1ccccc1CN[C@H]1C[C@H]2C(=O)N[C@@H](CC(C)C)C(=O)N2C1	GPR151 activ 6.1 | GPR151 confirm inactive | GPR119 counter inactive
CCOC(=O)c1c(NC(=O)CSc2nnc(CNC(=O)c3cc(OC)cc(OC)c3)n2Cc2ccccc2)sc2c1CCCC2	GPR151 activ 5.0 | GPR151 confirm inactive | GPR119 counter inactive
O=C(CN1CCN(Cc2ccccc2)C1=O)NCc1ccc(Cl)cc1	GPR151 activ 13.3 | GPR151 confirm inactive | GPR119 counter inactive
CC(Nc1ccccc1CO)C(=O)N1CCOCC1 (stereo not given)	none
Cc1cc(C(F)(F)F)c(C#N)c(SC2CC(=O)N(c3ccccc3)C2=O)n1 (stereo not given)	GPR151 activ 9.3 | GPR151 confirm inactive | GPR119 counter inactive
Cn1c(Cn2nnc(-c3ccccc3)n2)nnc1SCC(=O)Nc1ccccc1Cl	GPR151 activ 7.6 | GPR151 confirm inactive | GPR119 counter inactive
CC(C)Cc1nnc(-c2cc3ccccc3n2CC(=O)N2CCc3ccccc32)o1	GPR151 activ 5.0 | GPR151 confirm inactive | GPR119 counter inactive
O=S(=O)(CCc1ccccc1)Nc1ccc(Cl)c(N2CCCS2(=O)=O)c1	none
CC1(C2CCN(C(=O)Cc3ccsc3)CC2)NC(=O)N(C2Cc3ccccc3C2)C1=O (stereo not given)	none
O=C(NC1CCCCC1)c1ccc(F)c(F)c1	GPR151 activ 5.8 | GPR151 confirm inactive | GPR119 counter inactive
O=C(O)COc1ccc(N2C(=O)c3ccc(-c4nc5ccccc5c(=O)o4)cc3C2=O)cc1	GPR151 activ 7.2 | GPR151 confirm inactive | GPR119 counter inactive
COCCn1c(=O)n(CC(=O)N2CCCCC2)c2cccnc21	none
CCS(=O)(=O)N1CCN(Cc2ccccc2Br)CC1	none
O=C1C2CC=CCC2C(=O)N1CC(=O)N1N=C(c2ccc(Cl)cc2)CC1c1ccco1 (stereo not given)	GPR151 activ 6.6 | GPR151 confirm inactive | GPR119 counter inactive
N#CCC(=O)NNC(=O)c1cc2ccccc2oc1=O	none
Cc1ccc(C(=O)N2CCCc3ccccc32)cc1C	none
COc1ccc(C2CC(C(F)(F)F)n3nc(C(=O)NCc4cccc(Cl)c4)cc3N2)cc1 (stereo not given)	none
CCc1ccccc1NC(=S)N(Cc1cccc(Br)c1)CC1CCC(C(=O)O)CC1 (stereo not given)	GPR151 activ 7.9 | GPR151 confirm inactive | GPR119 counter inactive
O=C(Nc1nc(-c2ccc(I)cc2)cs1)c1ccc(Cl)s1	GPR151 activ 5.5 | GPR151 confirm inactive | GPR119 counter inactive
CCOC(CCCNc1ncnc2sccc12)OCC	none
CC(C)CCNC(=O)c1cccn2c(=O)c3cc4ccccc4cc3nc12	none
Cc1ccc(CN2CCN(Cc3nc4ccccc4n3C)CC2CCO)cc1 (stereo not given)	GPR151 activ 19 | GPR151 confirm inactive | GPR119 counter inactive
C=CCN1CC(c2nc3ccccc3n2CC=C)CC1=O (stereo not given)	none
CC(C)CC1NC(=O)N(CC(=O)Nc2cccc(I)c2)C1=O (stereo not given)	GPR151 activ 8.8 | GPR151 confirm inactive | GPR119 counter inactive
O=C(CN(Cc1ccccc1)S(=O)(=O)c1ccc(Br)cc1)Nc1ccccc1Cl	GPR151 activ 6.0 | GPR151 confirm inactive | GPR119 counter inactive
O=C(O)c1cccc(NC(=S)N/N=C/c2cccc(O)c2)c1	none
CC(=O)N1CCc2cc(S(=O)(=O)NCCC(=O)NCCc3ccc(Cl)cc3)ccc21	GPR151 activ 6.5 | GPR151 confirm inactive | GPR119 counter inactive
O=C(NCc1cccnc1)C1CCN(c2ccc(Nc3cnccn3)nn2)CC1	none

Assay outcomes as filed in PubChem.
